# IEC-6 cytotox = IEC-6 cytotoxicity, counter-screen for KLF5 inhibitors; hit rate 0.78% among 290,000; inhibition, % at 5 µM; luminescence viability;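 further: 0% = plate median of test compound wells and 100% = cytotoxic reference compound wells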
# APP transl inh = APP translation inhibition. inhibition, % at 2 µM. hit rate 0.82% among 190,000. SH-SY5Y APP 5'UTR-luciferase reporter, luminescence;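 active means inhibition above a set limit, derived from the sample mean plus 3 SD, cut at about 45% in these data; inconclusive means one replicate passes the limit while the other fails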
# BaF3 parental = parental Ba/F3 viability inhibition as JAK2V617F counter-screen; inhibition, % at 5.6 µM; hit rate 1.1% among 220,000; CellTiter-Glo ATP luminescence;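 active means inhibition above a per-campaign cutoff, the mean inhibition of all tested compounds plus 3 SD, cut at about 27% in these data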;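 further: 0% = DMSO wells and 100% = JAK Inhibitor I control wells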
# aSyn UTR inh = 5' untranslated region of α-synuclein, MLPCN primary screen; AID 1813; hit rate 0.82% among 300,000; alpha-synuclein 5'UTR reporter, inhibitor activity; inhibition, % (tested at 7.5 µM); in the data active means inhibition above about 60%; inconclusive means no clear call, values can overlap the other calls;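 further: H4 neuroglioblastoma cells stably carrying SNCA 5'UTR luciferase fusion; 0% = DMSO wells and 100% = positive control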
# KLF5 inh = inhibitors of KLF5 expression. DLD-1 KLF5 promoter-luciferase reporter, luminescence. inhibition, % at 5 µM. hit rate 0.23% among 290,000. AID 1700;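 active means inhibition above a per-plate limit of that plate's mean compound inhibition plus 3 SD, cut at about 60% in these data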;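 further: 0% = DMSO wells and 100% = LY294002 at 200 µM; higher means less KLF5 promoter-driven luciferase light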
# Ba/F3 V617F tox = loss of viability in JAK2V617F-driven Ba/F3 cells; Ba/F3 EpoR-JAK2V617F viability, ATP luminescence; inhibition, % at 5.6 µM; hit rate 1.1% among 220,000; AID 1446;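 active means inhibition above the campaign mean plus 3 SD over all tested compounds, cut at about 24% in these data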;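 further: cytokine-independent growth of Ba/F3 cells driven by EpoR plus mutant JAK2; 0% = DMSO-treated cells and 100% = JAK inhibitor I control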
# IEC-6 cytotox cf = IEC-6 cytotoxicity, confirmation assay | shares compounds with IEC-6 cytotox | IEC-6 rat intestinal epithelial viability, luminescence | inhibition, % at 5 µM | hit rate 63% among 1,900 | AID 1907;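 further: 0% = vehicle and 100% = reference cytotoxic drug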
# * hit, by the source's call; u = inconclusive; x = no result shown. Most compounds without a hit are left out; they make up all but 2.2% or so of the library. Unless noted, no stated cut-off is given here; in the data, active means inhibition above about 22%; inactive means the rest.
SMILES,IEC-6 cytotox,APP transl inh,BaF3 parental,aSyn UTR inh,KLF5 inh,Ba/F3 V617F tox,IEC-6 cytotox cf
CCN(CC)S(=O)(=O)c1ccc(N/N=C/c2cccnc2)nc1,1.8,x,-1.7,7.6,-4.7,-3.0,x
CC(=O)c1sc(N/N=C2\CC3CC2C(C)C3(C)C)nc1C (centres undefined),-7.9,-56.7,14.1,-100.6,-54.7,6.7,x
COc1ccccc1-c1cc(C(=O)Nc2cccnc2)no1,58.2*,95.8*,56.9*,u,37.9,75.1*,39.2*
CC(=O)c1ccc(NC(=S)Nc2cccc3ccccc23)cc1,63.2*,x,x,-47.0,-70.5,x,5.9
O=C(Nc1ccc(Cc2ccncc2)cc1)c1ccc([N+](=O)[O-])o1,51.4*,x,x,-150.3,-21.9,x,18.2
CCN(CC)c1ccc(/C=N/NC(=O)c2nnn(-c3nonc3N)c2C(C)C)c(O)c1,96.7*,x,x,92.0*,49.6,x,67.8*
O=C(Nc1ccc(N2CCN(C(=O)c3cccs3)CC2)cc1)c1ccc([N+](=O)[O-])o1,101.4*,x,x,105.9*,46.7,x,95.8*
Cc1cccc(N2CC(C(=O)Nc3nnc(SCC(=O)NCC4CCCO4)s3)CC2=O)c1 (centres undefined),-3.3,x,x,18.9,-25.1,x,x
CCc1ccc(NC(=O)CN2CCCN(S(=O)(=O)c3ccc(F)cc3)CC2)cc1,0.6,x,x,-18.7,1.1,x,x
CCOC(=O)C1(C)NC(c2ccco2)C2C(=O)N(c3ccc(C)cc3)C(=O)C21 (centres undefined),-5.2,-8.3,2.2,-2.9,-13.9,-0.6,x
CCC1Oc2ccccc2N(CC(=O)NCc2ccco2)C1=O (centres undefined),-1.4,-12.8,4.6,-15.3,-15.0,-2.4,x
Cc1cccc(N2CCN(C(=O)c3c(-c4ccccc4)noc3C)CC2)c1C,72.2*,x,x,64.6*,60.7,x,45.2*
COC(/C(=N/O)c1ccc(Cl)cc1)c1ccccc1 (centres undefined),28.5*,x,x,-7.9,-21.8,x,11.1
c1ccc(-c2noc(-c3ccccc3-c3ccccc3)n2)cc1,4.1,13.9,2.4,-7.0,-10.1,-3.4,x
C=CCNc1ncnc2c1ncn2C1OC(CO)C(O)C1O (centres undefined),74.0*,9.8,0.0,35.8,16.6,-1.1,49.1*
Cn1c(=O)[nH]c(=O)c2c1nc([N+](=O)[O-])n2Cc1ccccc1,38.0*,x,76.8*,-41.7,-2.9,95.2*,10.2
CCN1CCc2c(sc(NC(=O)c3ccc4ccccc4c3)c2C(N)=O)C1,45.3*,x,x,-193.8,-22.1,x,7.7
O=C(Nc1nc(-c2ccccn2)cs1)c1ccco1,26.5*,31.7,9.4,42.2,-31.4,0.9,28.2*
Cc1ccc(N(C)S(=O)(=O)c2cc(-c3cnc(C4CC4)o3)ccc2C)cc1,3.4,x,x,8.8,2.5,x,x
Cc1ccc(NS(=O)(=O)c2ccc(-c3cnc(C4CC4)o3)cc2)c(C)c1,78.5*,x,x,76.8*,58.9,x,55.1*
C/C(=N\NC(=O)c1cccc(F)c1)c1ccc(Br)s1,24.1*,-2.8,14.2,-45.0,5.8,6.7,31.8*
CC(=O)Nc1cccc(NC(=O)CSc2ccc(-c3ccccn3)nn2)c1,5.5,0.2,2.2,51.9,-17.8,-2.3,x
COc1ccc(OC)c(NC(=O)c2nnn(CCc3ccccc3)c2N)c1,-2.4,-31.2,-0.8,3.8,-30.1,-3.7,x
COc1ccc(-c2cn(Cc3ccc(C(=O)c4ccccc4)cc3)nn2)cc1,10.7,x,x,-161.5,-147.2,x,x
COc1cc(/C=N/NC(=O)C(Cc2c[nH]c3ccccc23)NC(=O)OCC(C)C)cc([N+](=O)[O-])c1O (centres undefined),2.0,-3.4,5.6,11.1,27.1,3.6,x
SMILES,IEC-6 cytotox,APP transl inh,BaF3 parental,aSyn UTR inh,KLF5 inh,Ba/F3 V617F tox,IEC-6 cytotox cf
CN(CC(=O)Nc1cccc(F)c1)C(=O)c1ccccc1OCCOc1ccccc1,x,x,x,-10.5,x,x,x
Cc1cc(C)nc(/N=C(\N)Nc2cccc(OCc3ccccc3)c2)n1,16.9,x,3.2,6.6,-2.3,10.3,x
CC1=C(C(=O)Nc2ccc(CC(=O)NCc3ccc(OC(C)C)cc3)cc2)SCCO1,82.2*,x,x,55.7,47.4,x,60.3*
O=C(c1cc([N+](=O)[O-])ccc1N1CCOCC1)N1CCCCC1,7.9,-7.2,11.7,-11.0,-11.7,4.5,x
COc1cc(NC(=O)c2cc(-c3ccccc3Cl)on2)cc(OC)c1OC,54.6*,x,x,-75.8,23.5,x,33.2*
CC1CCN(Cc2ccc(-c3nnn(CC(=O)Nc4ccccc4Cl)n3)cc2)CC1,33.5*,2.6,2.8,-2.6,5.4,-1.7,25.7*
O=C(Nc1ccc(Cl)c(Cl)c1)Nc1ccon1,74.0*,x,x,-69.4,16.6,x,58.1*
O=C(COc1ccccc1Cl)N1CCN(c2ccccn2)CC1,x,x,x,-3.0,x,x,x
COc1ccc(/C=N/NC(=O)c2nc(-c3ccccc3)n(-c3ccccc3)n2)cc1,-4.9,11.9,3.0,26.3,-16.4,-1.4,x
